Source: PubChem BioAssay (Tox21)
Results filed as inconclusive are left out. Active and inactive are the calls of the source. Unless noted, calls come from the whole dose curve; as a rule, active = well fitted curve in the direction sought with a large enough effect in the repeat runs; inconclusive = weak or mixed curves; inactive = no such curve, though single readings can be large; an effect the other way counts as inactive or inconclusive.

Key:
[1] = qHTS RealTime-Glo MT Cell Viability Assay in HEK293 cells - 0 hour (AID 1224880); note: top concentration of the series differs between compounds; nearly all actives have a fitted effect of over 45% in size
Method in brief: (§1)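 Cells were seeded together with NanoLuc luciferase and a prosubstrate that viable cells reduce to a luciferase substrate. After a 5 h incubation at 37 C/5% CO2, compounds were added and luminescence was measured repeatedly during 40 h of treatment.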

[2] = A CellTox Green Cytotoxicity Assay to monitor cytotoxicity in HEK293 cells - 32 hour (AID 1224881); note: nearly all actives have a fitted effect of over 40% in size
Method in brief: (§2)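 Nonlytic real-time cytotoxicity: HEK293 + CellTox Green reagent plated, 5 h preincubation, pintool compound addition (23 nL in DMSO), 37 C for 40 h, fluorescence measured at successive time points.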

[3] = A CellTox Green Cytotoxicity Assay to monitor cytotoxicity in HepG2 cells - 0 hour (AID 1224882); note: nearly all actives have a fitted effect of over 35% in size
Method in brief: (§3)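 Read-out is fluorescence of a cyanine dye excluded from live cells that stains DNA of dead HepG2 cells, with signal proportional to cytotoxicity. Plates were read at 0, 8, 16, 24, 32 and 40 h after compound addition.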

[4] = A CellTox Green Cytotoxicity Assay to monitor cytotoxicity in HepG2 cells - 32 hour (AID 1224883); note: nearly all actives have a fitted effect of over 50% in size
Method in brief: as §3

[5] = A CellTox Green Cytotoxicity Assay to monitor cytotoxicity in HEK293 cells - 8 hour (AID 1224884); note: nearly all actives have a fitted effect of over 35% in size
Method in brief: as §2

[6] = qHTS RealTime-Glo MT Cell Viability Assay in HepG2 cells - 16 hour (AID 1224885); note: nearly all actives have a fitted effect of over 50% in size
Method in brief: (§4)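 Tox21 10K library screened in qHTS format on HepG2 cells carrying RealTime-Glo reagents. Compounds were added after a 5 h preincubation, and the luminescent signal from continuous culture was measured repeatedly during 40 h treatment.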

[7] = qHTS RealTime-Glo MT Cell Viability Assay in HEK293 cells - 24 hour (AID 1224886); note: top concentration of the series differs between compounds; nearly all actives have a fitted effect of over 50% in size
Method in brief: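 Luminescence generated by NanoLuc from substrate produced by living HEK293 cells served as the viability signal. Each value reflects the reading at its stated time point during continuous 40 h compound exposure at 37 C.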

[8] = qHTS RealTime-Glo MT Cell Viability Assay in HEK293 cells - 8 hour (AID 1224887); note: top concentration of the series differs between compounds; nearly all actives have a fitted effect of over 50% in size
Method in brief: as §1

[9] = A CellTox Green Cytotoxicity Assay to monitor cytotoxicity in HEK293 cells - 16 hour (AID 1224888); note: nearly all actives have a fitted effect of over 35% in size
Method in brief: as §2

[10] = qHTS RealTime-Glo MT Cell Viability Assay in HepG2 cells - 0 hour (AID 1224889); note: nearly all actives have a fitted effect of over 50% in size
Method in brief: as §4

[11] = qHTS assay to identify small molecule antagonists of the estrogen receptor alpha (ER-alpha) signaling pathway using the BG1 cell line in the presence of 0.1 nM 17-beta-estradiol - cell viability counter screen (AID 1259241); note: nearly all actives have a fitted effect of over 40% in size
Method in brief: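 VM7Luc4E2, 4,000 cells/well, phenol red-free medium + 10% charcoal-stripped FBS; 24 hr plating; cpd + 0.1 nM E2 final, 22 hr 37C/5% CO2; CellTiter-Fluor 30 min, fluorescence.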

[12] = qHTS assay to identify small molecule antagonists of the androgen receptor (AR) signaling pathway using the MDA cell line in the presence of 0.5 nM R1881 - cell viability counter screen (AID 1259242); note: nearly all actives have a fitted effect of over 45% in size
Method in brief: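 Counter screen for cytotoxicity run in the same wells as the AR antagonist reporter screen: MDA-kb2 cells were treated 16 hr with test compounds and 0.5 nM R1881, then live-cell protease activity was measured by fluorescence.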

[13] = biological target: Estrogen receptor (Homo sapiens) (UniProt P03372); experiment: qHTS assay to identify small molecule antagonists of the estrogen receptor alpha (ER-alpha) signaling pathway using the BG1 cell line in the presence of 0.1 nM 17-beta-estradiol (AID 1259244); note: nearly all actives have a fitted effect of over 50% in size
Sequence of Estrogen receptor (Homo sapiens) (P03372 whole entry, looked up): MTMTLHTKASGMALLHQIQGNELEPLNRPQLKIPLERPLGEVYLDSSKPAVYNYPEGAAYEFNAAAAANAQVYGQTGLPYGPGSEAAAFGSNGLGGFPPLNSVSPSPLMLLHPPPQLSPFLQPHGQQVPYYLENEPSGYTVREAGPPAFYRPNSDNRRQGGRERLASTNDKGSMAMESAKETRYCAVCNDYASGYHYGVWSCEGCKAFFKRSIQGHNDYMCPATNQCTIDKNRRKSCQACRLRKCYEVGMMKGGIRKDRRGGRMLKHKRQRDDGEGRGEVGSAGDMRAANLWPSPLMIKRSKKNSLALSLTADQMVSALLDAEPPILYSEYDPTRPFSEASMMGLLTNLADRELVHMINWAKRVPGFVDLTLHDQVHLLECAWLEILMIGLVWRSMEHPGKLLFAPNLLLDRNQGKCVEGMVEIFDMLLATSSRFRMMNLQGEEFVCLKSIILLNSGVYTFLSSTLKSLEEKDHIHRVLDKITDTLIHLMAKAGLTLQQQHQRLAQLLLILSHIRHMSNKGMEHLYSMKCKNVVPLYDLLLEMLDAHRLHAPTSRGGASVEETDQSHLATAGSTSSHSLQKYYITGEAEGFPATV
Method in brief: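 Cells: VM7Luc4E2, endogenous ER-alpha, 4x ERE-luc stable. Pre-culture 5 d, phenol red-free, charcoal-stripped FBS. Plated 24 h, compound + E2 0.1 nM final, 22 h 37C/5% CO2. Readout ONE-Glo luminescence.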

[14] = qHTS assay to identify small molecule phospholipidosis (PLD) inducers (AID 1259344; active = well fitted curve in the direction sought with a large enough effect; an effect the other way counts as inactive or inconclusive)
Method in brief: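 Quantitative HTS in HepG2: compound plus LipidTOX Red dye for 24 h, paraformaldehyde fixation with Hoechst 33342, widefield high-content imaging; amiodarone as positive and DMSO as negative control.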

[15] = qHTS assay to identify small molecule HDAC inhibitors (AID 1259364); note: nearly all actives have a fitted effect of over 45% in size; note: potency is the fitted concentration of half-maximal effect; for activity change, negative = inhibition: top concentration of the series differs between compounds
Method in brief: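 Luminescence from a cell-permeant luminogenic class I/II HDAC substrate reports endogenous deacetylase activity in intact HCT-116 cells treated with compounds for 2 h.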

[16] = qHTS assay to identify small molecule HDAC inhibitors - cell viability counter screen (AID 1259365)
Method in brief: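 Luminescence from CellTiter-Glo, developed 30min at room temperature, reports viability of wild-type HCT-116 cells treated 2hr with compounds at 37 C and 5% CO2 after overnight plating.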

[17] = qHTS assay to identify small molecule agonists of the sonic hedgehog signaling (Shh) pathway - cell viability counter screen (AID 1259366); note: nearly all actives have a fitted effect of over 50% in size
Method in brief: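 Cytotoxicity counter screen run in the same wells as the Shh reporter assay. NIH/3T3 cells carrying a Gli1 response element–driven luciferase were treated with DMSO-dissolved compounds for 24hr, and live-cell protease activity was measured with CellTiter-Fluor.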

[18] = qHTS assay to identify small molecule antagonists of the sonic hedgehog signaling (Shh) pathway - cell viability counter screen (AID 1259367); note: nearly all actives have a fitted effect of over 55% in size; note: potency is the fitted concentration of half-maximal effect
Method in brief: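 Seed 3T3 Gli1-Luc cells at 2,000 per well; incubate 4 hr; add compound in DMSO, then conditioned medium; incubate at 37C with 5% CO2; add CellTiter-Fluor after 23 hr; read fluorescence 1 hr later.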

[19] = A CellTox Green Cytotoxicity Assay to monitor cytotoxicity in HepG2 cells - 8 hour (AID 1224890); note: nearly all actives have a fitted effect of over 45% in size
Method in brief: as §3

[20] = biological target: Androgen receptor (Homo sapiens) (UniProt P10275); experiment: qHTS assay to identify small molecule antagonists of the androgen receptor (AR) signaling pathway using the MDA cell line in the presence of 0.5 nM R1881 (AID 1259243); note: nearly all actives have a fitted effect of over 50% in size
Sequence of Androgen receptor (Homo sapiens) (P10275 whole entry, looked up): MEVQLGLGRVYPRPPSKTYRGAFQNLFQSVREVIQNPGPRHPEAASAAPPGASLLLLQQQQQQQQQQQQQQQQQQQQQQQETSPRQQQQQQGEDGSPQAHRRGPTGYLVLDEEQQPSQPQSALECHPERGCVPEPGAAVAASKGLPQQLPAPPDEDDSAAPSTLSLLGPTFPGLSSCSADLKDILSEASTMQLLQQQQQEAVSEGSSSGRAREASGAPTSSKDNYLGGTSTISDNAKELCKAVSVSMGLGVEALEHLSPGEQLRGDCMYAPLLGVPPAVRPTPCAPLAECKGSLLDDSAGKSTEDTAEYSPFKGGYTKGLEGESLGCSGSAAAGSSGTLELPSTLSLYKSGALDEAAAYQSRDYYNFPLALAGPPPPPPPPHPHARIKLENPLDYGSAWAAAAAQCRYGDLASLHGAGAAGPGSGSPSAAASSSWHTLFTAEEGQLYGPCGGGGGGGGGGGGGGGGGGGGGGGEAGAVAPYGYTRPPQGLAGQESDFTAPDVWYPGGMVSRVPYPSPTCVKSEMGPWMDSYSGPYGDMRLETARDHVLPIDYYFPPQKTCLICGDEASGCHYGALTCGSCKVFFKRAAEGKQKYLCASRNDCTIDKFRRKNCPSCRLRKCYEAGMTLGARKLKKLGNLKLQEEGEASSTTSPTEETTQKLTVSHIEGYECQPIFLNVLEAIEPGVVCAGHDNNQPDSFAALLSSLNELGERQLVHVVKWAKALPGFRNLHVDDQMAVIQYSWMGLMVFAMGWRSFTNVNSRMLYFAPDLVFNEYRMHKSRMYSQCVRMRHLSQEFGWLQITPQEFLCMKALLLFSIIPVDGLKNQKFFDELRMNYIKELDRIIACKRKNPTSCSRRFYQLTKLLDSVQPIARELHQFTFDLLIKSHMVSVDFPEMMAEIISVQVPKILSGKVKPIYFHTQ
Method in brief: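 Luciferase luminescence is the read-out: compounds are tested for suppressing 0.5 nM R1881-driven MMTV reporter activity in MDA-kb2 cells after 16 hr at 37C.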
% is set by controls: 0 for no effect and ±100 for the full control effect.

Cc1cccc(C)c1NC(=O)CN1CCCCCC1
inactive: outcome [1] | Potency [2] | Potency [3] | Potency [4] | Potency [5] | outcome [6] | Potency [7] | Potency [8] | Potency [9] | Potency [10] | Potency [11] | outcome [12] | Potency [13] | outcome [14] | Potency [15] | outcome [16] | Potency [17] | Potency [18]

CC(C)Nc1nc(N)nc(Cl)n1
inactive: outcome [1] | Potency [2] | Potency [3] | Potency [4] | Potency [5] | outcome [6] | Potency [7] | Potency [8] | Potency [9] | Potency [10] | Potency [19] | Potency [11] | outcome [12] | Potency [15] | outcome [16] | Potency [17] | Potency [18]

Cc1ccc(C)c(N)c1
inactive: outcome [1] | Potency [2] | Potency [3] | Potency [4] | Potency [5] | outcome [6] | Potency [7] | Potency [8] | Potency [9] | Potency [10] | Potency [11] | outcome [12] | Potency [13] | outcome [16] | Potency [17] | Potency [18]

CCN[C@H]1CN(CCCOC)S(=O)(=O)c2sc(S(N)(=O)=O)cc21
inactive: outcome [1] | Potency [2] | Potency [3] | Potency [4] | Potency [5] | Potency [7] | Potency [8] | Potency [9] | Potency [10] | Potency [19] | Potency [11] | outcome [12] | Potency [13] | outcome [14] | outcome [16] | Potency [17] | Potency [18]

FC(F)(F)C(F)(F)C(F)(F)C(F)(F)C(F)(F)C(F)(F)C(F)(F)C(F)(F)Br
inactive: outcome [1] | Potency [2] | Potency [3] | Potency [4] | Potency [5] | Potency [7] | Potency [8] | Potency [9] | Potency [10] | Potency [19] | Potency [11] | outcome [12] | Potency [13] | outcome [14] | Potency [15] | outcome [16] | Potency [17] | Potency [18]

CC1CN(c2ccccc2)NC1=O (centres undefined)
active: Potency [15] 24.3 µM
inactive: outcome [1] | Potency [2] | Potency [3] | Potency [4] | Potency [5] | Potency [7] | Potency [8] | Potency [9] | Potency [10] | Potency [19] | Potency [11] | outcome [12] | outcome [16] | Potency [17] | Potency [18]

CN1[C@@H]2CC[C@H]1CC(OC(=O)c1c[nH]c3ccccc13)C2 (some centres undefined)
inactive: outcome [1] | Potency [2] | Potency [3] | Potency [4] | Potency [5] | outcome [6] | Potency [7] | Potency [8] | Potency [10] | Potency [19] | Potency [11] | outcome [12] | outcome [14] | Potency [15] | outcome [16] | Potency [17] | Potency [18]

CC1(O)CSC(C)(O)CS1 (centres undefined)
inactive: outcome [1] | Potency [2] | Potency [3] | Potency [4] | Potency [5] | outcome [6] | Potency [7] | Potency [9] | Potency [10] | Potency [19] | Potency [11] | outcome [12] | Potency [20] | Potency [13] | outcome [16] | Potency [17] | Potency [18]
active: Potency [15] 21.7 µM

O=C(O)c1cccc(Cl)c1Cl
inactive: outcome [1] | Potency [2] | Potency [3] | Potency [4] | Potency [5] | outcome [6] | Potency [7] | Potency [8] | Potency [9] | Potency [19] | Potency [11] | outcome [12] | Potency [13] | Potency [15] | outcome [16] | Potency [17] | Potency [18]

CCCCC(=O)O[C@]1(C(=O)CO)[C@H](C)C[C@H]2[C@@H]3CCC4=CC(=O)C=C[C@]4(C)[C@@]3(F)[C@@H](O)C[C@@]21C
inactive: outcome [1] | Potency [2] | Potency [3] | Potency [4] | Potency [5] | outcome [6] | Potency [7] | Potency [8] | Potency [9] | Potency [19] | Potency [11] | outcome [12] | Potency [13] | outcome [14] | outcome [16] | Potency [17] | Potency [18]

CC(C)CC(=O)OCc1ccccc1
inactive: outcome [1] | Potency [2] | Potency [3] | Potency [4] | Potency [5] | outcome [6] | Potency [7] | Potency [8] | Potency [9] | Potency [19] | Potency [11] | outcome [12] | Potency [13] | Potency [15] | outcome [16] | Potency [17] | Potency [18]

CCCCC1CCC(=O)O1 (centres undefined)
inactive: outcome [1] | Potency [2] | Potency [3] | Potency [4] | Potency [5] | Potency [7] | Potency [8] | Potency [9] | Potency [10] | Potency [19] | Potency [11] | outcome [12] | Potency [13] | outcome [16] | Potency [17] | Potency [18]

CC(CNC1CCCCC1)OC(=O)c1ccccc1 (centres undefined)
inactive: outcome [1] | Potency [2] | Potency [3] | Potency [4] | Potency [5] | outcome [6] | Potency [7] | Potency [8] | Potency [9] | Potency [19] | Potency [11] | outcome [12] | Potency [13] | outcome [14] | Potency [15] | outcome [16] | Potency [17] | Potency [18]

NC(Cc1ccc(F)cc1)C(=O)O (centres undefined)
inactive: activity change, negative = cytotoxicity [1] -1.64% [at 6.97 µM] | cytotoxicity increase [2] 12.7% [at 6.97 µM] | cytotoxicity [3] -0.531% [at 6.97 µM] | cytotoxicity increase [4] 8.52% [at 6.97 µM] | cytotoxicity increase [5] 17.5% [at 6.97 µM] | activity change, negative = cytotoxic [6] 2.23% [at 6.97 µM] | activity change, negative = cytotoxicity [7] -0.156% [at 6.97 µM] | activity change, negative = cytotoxicity [8] 1.39% [at 6.97 µM] | activity change [9] 17.7% [at 6.97 µM, hits give high values] | cytotoxicity increase [19] 1.46% [at 6.97 µM] | activity change, negative = cytotoxicity [11] 0.956% [at 8.39 µM] | viability change, negative = cytotoxic [12] 3.8% [at 8.39 µM] | activity change, negative = inhibition [15] -2.41% [at 8.39 µM] | activity change, negative = cytotoxicity [16] 4.97% [at 8.39 µM] | viability change, negative = cytotoxic [17] -12.8% [at 8.39 µM]

COc1cc2c(cc1N)oc1ccccc12
inactive: outcome [1] | Potency [2] | Potency [3] | Potency [4] | Potency [5] | outcome [6] | Potency [9] | Potency [10] | Potency [11] | outcome [12] | outcome [16]
active: Potency [18] 62.4 µM
